Drawing on PubChem BioAssay AID588855 (National Center for Advancing Translational Sciences (NCATS), 2011), this text covers Potency for 96 molecules.

SMILES strings stand for the structures. The campaign covered roughly 410,000 compounds. About 5,000 (1.2%) were called active. Roughly 13% stayed inconclusive and do not appear here. The call rests on the fitted dose curve; in most records, active means well fitted inhibition curve with a large enough effect; inconclusive means small, poorly fitted or top-dose-only effect; inactive means no such curve, though single readings can be large or run the other way. Shown is part of a subset that was picked to be rich in actives. Entries that show only a call come without a potency.
Potency means the concentration at half of the fitted maximal effect.

A short description of this assay: qHTS for Inhibitors of TGF-b. Further: nearly all actives have a fitted effect of over 65% in size. To be noted: HepG2 CAGA-GFP TGF-b/SMAD3 reporter, GFP fluorescence, 18 h, TGF-beta stimulated, 500 pg/mL final; series mostly up to 46.1 µM. In a few lines: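 TGF-beta reporter screen: HEPG2 CAGA-GFP, 1% FBS, 500 pg/mL TGF-beta final, 18 h; per-cell GFP summed per well; curves fitted and categorized by class.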
(In general: In qHTS, concentration-response curves come from the screen itself.)
For `CCCC12CN3CC(CCC)(CN(C1)C3c1c[nH]c3ccc(OC)cc13)C2=O` (stereo unspecified), the Potency result was “inactive”. In the case of `Cc1ccc(-c2nc3ccc(Cl)cn3c2Cc2ccccc2)cc1`, the Potency result was “inactive”. For the molecule `CN1C(=O)c2[nH]nc(-c3ccc(F)cc3)c2C1c1ccccn1` (stereo unspecified), the Potency entry is “inactive”. The value for `CCCC(=O)Nc1ccc2oc(-c3ccc(O)c(Br)c3)nc2c1` was “inactive”; that for `Cc1c(C(=O)N(C)C)sc2c1c(=O)n(-c1ccc(F)cc1)c(=O)n2CC(=O)N(C)c1ccccc1` was “inactive”; that for `CCCN(CCC)CCNC(=O)c1cc2c(C)nc3ccccc3c2o1` was “inactive”. For `CCOC(=O)c1cnc2c(C)cc(Cl)cc2c1NCCc1ccc(OC)c(OC)c1`, the Potency entry is “inactive”. For `Cc1nnc(C)n1-c1ccc(C(=O)Nc2cccc(Br)c2)cc1`, the Potency result was “inactive”. For the molecule `Cc1cc(C)cc(-n2c(SCC(=O)NCC3CCCO3)nc3c([nH]c4ccccc43)c2=O)c1` (stereo unspecified), the Potency entry was “inactive”. With `COc1ccc(CNc2nc(-c3ccc(Cl)cc3)nn2S(=O)(=O)c2ccc(C)cc2)cc1` the entry was “inactive”. For the molecule `Cc1ccccc1CNC(=O)C(=O)NCC(c1cccs1)S(=O)(=O)c1cccs1` (stereo unspecified), the Potency result was “inactive”.

As for `O=C(Nc1cc(C(F)(F)F)ccc1Cl)c1nc2ccccc2nc1N1CCCCC1`, the Potency result was “inactive”. Regarding `Cc1cccc(NC(=O)CCn2c(=O)oc3ccccc32)c1`, the Potency entry is “inactive”. The value for `Cn1c(=O)c2sccc2n2c(CCC(=O)NCc3ccccc3Cl)nnc12` was “inactive”. Regarding `Cc1nnc(NCc2ccccc2)c2c1nnn2Cc1ccc(F)cc1`, the Potency result was “inactive”.

Regarding `CC(C)(C)c1ccc(C(=O)Nc2ccc3c(c2)CCCN3C(=O)c2cccs2)cc1`, the Potency entry was “inactive”. As for `O=C(NCCc1ccc(Cl)cc1)c1ccc2nc(CCc3ccccc3)oc2c1`, the Potency entry was “inactive”.

Turning to `COc1ccc(C2C(=O)N(C3CCCCCC3)CC(=O)N2CCc2ccc(Cl)cc2)cc1OC` (stereo unspecified), the Potency result was “inactive”. On to `CCOC(=O)CCC(NC(=O)c1ccc(CNc2nc3cc(C(F)(F)F)ccc3nc2C(=O)OCC)cc1)C(=O)OCC` (stereo unspecified), for which the Potency entry was “inactive”. Regarding `COc1ccc(CCNc2nc3c(-c4cccc(F)c4)nnn3c3ccccc23)cc1OC`, the Potency entry was “inactive”. As to `CN(c1ccccc1)S(=O)(=O)c1ccc(C(=O)N2CCN(c3ccccc3Cl)CC2)cc1`, the Potency was 15.8 µM (active).

For `COc1cc(OC)c(NC(=O)Cc2ccc(-n3c(C)nc4cccnc43)cc2)cc1Cl`, the Potency result was “inactive”. Take `CN(Cc1ccccc1)C(=O)CCS(=O)(=O)c1cc(Br)cc2c1N(C(=O)C1CC1)CC2`: the Potency entry was “inactive”.

As for `CC(C)(C)c1ccc(C(=O)NCC(c2ccc(Cl)cc2)N2CCOCC2)cc1` (stereo unspecified), the Potency entry was “inactive”.

As to `Cc1cc(C)c(/C=C/c2onc(C)c2S(=O)(=O)N2CCC(C(=O)Nc3ccc(Cl)cc3C)CC2)c(C)c1`, the Potency result is “inactive”. Regarding `COc1ccc(/C=C/c2ccccn2)cc1OC`, the Potency entry is “inactive”. The value for `Cc1ccc2nc(-c3ccccc3)c(CC3CCCCC3)n2c1` was “inactive”; that for `Cc1c(-c2cccc(NC(=O)C(C)(C)C)c2)nc2ncccn12` was “inactive”; that for `COc1ccc(-c2csc(NC3OC(=O)c4ccccc43)n2)cc1` (stereo unspecified) was 10 µM (active).

Regarding `CCc1cccc(NC(=O)CSc2nccn2C)c1`, the Potency entry was “inactive”. As for `CC(=O)Nc1ccc(C=Cc2ccc([N+](=O)[O-])cc2)cc1`, the Potency result was “inactive”. The value for `CN1CCN(CCCCOc2cccc3ccccc23)CC1` was “inactive”; that for `CCC(=O)N1N=C(c2ccc(OC)cc2)CC1c1cn(-c2ccccc2)nc1-c1cccs1` (stereo unspecified) was “inactive”. The value for `CCOc1ccc(N(CC)S(=O)(=O)N2CCCC(C(=O)Nc3ccc(C(C)=O)cc3)C2)cc1` (stereo unspecified) was “inactive”; that for `CC(C)C(=O)NC(NC(=S)NC1CCS(=O)(=O)C1)C(Cl)(Cl)Cl` (stereo unspecified) was “inactive”; that for `COc1ccc2c(c1)c(=Cc1ccc(N(C)C)cc1)c1cc(-c3ccccc3)[n+](C)n12` was 5.01 µM (active). For the molecule `COc1cccc(CNc2nccn(-c3ccc(OC)c(OC)c3)c2=O)c1`, the Potency entry was “inactive”. Regarding `O=S(=O)(NCc1ccccn1)c1ccc(Br)s1`, the Potency entry is “inactive”. As to `Cc1ccccc1CNC(=O)c1ccc(NC(=O)N2CCCCc3ccccc32)cc1`, the Potency entry was “inactive”. As to `CCOC(=O)c1c(C)oc2ccc(N(C(=O)c3ccncc3)S(=O)(=O)c3ccc(CC)cc3)cc12`, the Potency is 12.6 µM (active). With `CCCc1nn2c(=O)cc(COC(=O)c3ccc(NC(=O)COc4ccc(F)cc4)cc3)nc2s1` the entry was “inactive”. As to `CCOc1ccc(NC(=O)c2cnn(-c3ccccc3)c2-n2cccc2)cc1`, the Potency entry was “inactive”. As for `O=C(Nc1cccc2cccnc12)C(F)(F)F`, the Potency result was “inactive”. Turning to `Cc1cccc(NC(=O)C2CCN(S(=O)(=O)c3cccc4cccnc34)CC2)c1`, the Potency entry is “inactive”. The value for `Cc1noc(C)c1NC(=O)Nc1ccc2c(c1)C(=O)N([C@H](C)CO)C[C@H](C)[C@@H](CN(C)C(=O)Nc1ccccc1)O2` was “inactive”. In the case of `O=C(NC1=CC(=O)c2ccccc2C1=O)c1ccccc1`, the Potency was 10 µM (active). In the case of `Cc1ccc2oc3c(c(=O)c2c1)C(c1ccc([N+](=O)[O-])cc1)N(CCCN1CCOCC1)C3=O` (stereo unspecified), the Potency result is “inactive”.

Take `CCc1cccc(NC(=O)Cn2nc(CC)n3c(cc4cc(C)ccc43)c2=O)c1`: the Potency result is “inactive”. With `Oc1ccc(Cl)cc1C1C=C(c2ccc3c(c2)OCO3)NC(c2ccc(F)c(Br)c2)N1` (stereo unspecified), the Potency is 10 µM (active). Take `CN(C)c1nc(=Nc2cccc(Cl)c2)ss1`: the Potency is 0.282 µM (active). In the case of `Cc1oc(-c2ccccc2F)nc1CN1CCC(C(=O)NCCc2ccc(Cl)cc2)CC1`, the Potency entry was “inactive”. Turning to `COc1cccc(CNC(=O)c2cccnc2Sc2ccc(Cl)cc2)c1`, the Potency result was “inactive”.

With `CNC(=O)COc1ccc(S(=O)(=O)Nc2ccccc2)cc1`, the Potency result was “inactive”. Regarding `COC(=O)c1sc(-c2ccc(C(C)(C)C)cc2)cc1NC(=O)/C=C/C(=O)O`, the Potency is 8.91 µM (active). With `O=C(Nc1nnc(S(=O)(=O)N2CCOCC2)s1)c1cccc(Br)c1`, the Potency result is “inactive”.

As for `CCCCS(=O)(=O)c1oc(-c2cccs2)nc1S(=O)(=O)c1ccccc1`, the Potency is 3.16 µM (active).

`C/C(=N\NC(=O)CSc1nc2ccccc2c(=O)n1-c1ccccc1C)c1cccs1`: the Potency entry is “inactive”. On to `Cc1ccc(-c2cc(-c3coc4ccccc4c3=O)c3c(n2)-c2cc(Cl)ccc2OC3)cc1`, for which the Potency entry is “inactive”. For the molecule `Cc1oc2c(c1C(=O)N1CCOCC1)C(=O)c1ccccc1C2=O`, the Potency is 4.47 µM (active).

Take `CCOc1ccccc1NC(=O)Cn1c(=O)n(Cc2ccccc2)c(=O)c2c(C)c(C(=O)N(C)C)sc21`: the Potency entry is “inactive”. On to `CCOC(=O)C1CCN(C(=O)CSc2c3c(nc4ccc(Cl)cc24)CCCC3)CC1`, for which the Potency was 15.8 µM (active). The value for `CCOC(=O)Nc1ccc2c(c1)N(C(=O)CCN1CCN(CCO)CC1)c1ccccc1CC2` was “inactive”. On to `Clc1cccc(Cc2c(-c3cccc(Cl)c3)nc3ccc(Cl)cn23)c1`, for which the Potency was 10 µM (active). `CCc1cc2c(cc3c(=O)n(CC(=O)NCCc4ccc(OC)c(OC)c4)ncn32)s1`: the Potency result is “inactive”. Turning to `Brc1nc2ncnc(NCc3ccco3)c2[nH]1`, the Potency entry was “inactive”. For the molecule `CC(NC(=O)CCC(=O)N1CCN(S(=O)(=O)c2ccc(Cl)cc2)CC1)c1ccccc1` (stereo unspecified), the Potency entry is “inactive”. Turning to `CN(C)CCNC(=O)c1ccc(-c2cn3c(-c4ccc(Oc5ccccc5)cc4)cnc3cn2)cc1`, the Potency is 11.2 µM (active). With `O=C(Nc1ccc(Br)cc1)c1ccc(Br)c(S(=O)(=O)NCc2ccccc2)c1` the figure was 12.6 µM (active). For the molecule `Cc1nn(-c2ccc(N3CCCCC3)nn2)c(C)c1CCC(=O)NCc1ccc(F)cc1`, the Potency entry is “inactive”. With `Cc1ccc(Nc2c(-c3ccc(N(C)C)cc3)nc3nc[nH]n23)cc1` the entry was “inactive”; with `NC(=O)CSc1oc(-c2cccs2)nc1S(=O)(=O)c1ccccc1`, “inactive”. As to `COc1c(O)ccc2c1CN1CCc3cc4c(cc3C1C2)OCO4` (stereo unspecified), the Potency was 14.1 µM (active). Take `CN(C)C1=C2C=CC=CC2/C(=C2/C=Cc3ccccc32)C=C1` (stereo unspecified): the Potency result was “inactive”. The value for `COc1ccccc1-c1ccnc2[nH]n(-c3ccccc3)c(=O)c12` was “inactive”. Take `Cc1ccc(C(=O)Nc2ccc(OCc3cc(=O)n4c(C)csc4n3)cc2)cc1`: the Potency result was “inactive”.

As for `CCN(CC)S(=O)(=O)c1ccc(N2CCOCC2)c(NC(=O)c2ccc(=O)n(C)n2)c1`, the Potency result is “inactive”.

In the case of `CCOC(=O)c1ccc2c(c1)N(Cc1cccc(OC)c1)C(=O)c1ccccc1S2(=O)=O`, the Potency result is “inactive”. With `Cc1cccc(C(=O)NC(=S)N(C)C2CCCCC2)c1` the entry was “inactive”. On to `CC(C)OCCCn1c(SCC(=O)c2ccccc2)nc2c(sc3ccccc32)c1=O`, for which the Potency entry is “inactive”. `COc1cc(-c2c(-c3ccc4c(c3)OCO4)noc2C)ccc1F`: the Potency entry is “inactive”. With `Cc1ccccc1NCC(=O)N/N=C\c1ccc([N+](=O)[O-])s1` the figure was 11.2 µM (active); with `O=C(CSc1ncc(-c2ccccc2)[nH]1)Nc1ccc(F)cc1F`, “inactive”. On to `O=C(/C(=C/c1cccc(Cl)c1)c1nc2ccccc2[nH]1)c1ccccc1`, for which the Potency is 3.16 µM (active).

As to `O=C1NC[C@@H](Cc2ccc(O)cc2)N(CCc2cccc(F)c2)C1=O`, the Potency entry was “inactive”. Turning to `C=C1C(=O)[C@]23C[C@H]1CCC2[C@@]1(C)C(C[C@@H]3O)[C@](C)(C(=O)O)CC[C@@H]1O` (stereo partly specified), the Potency was 10 µM (active). In the case of `Brc1ccc2nc(-c3ccccc3)c(Cc3ccccc3)n2c1`, the Potency is 12.6 µM (active). The value for `Oc1ccc(N2CCN(C(=S)NCc3ccccc3)CC2)cc1` was “inactive”; that for `CCC(C)N1C(=O)S/C(=C/c2ccc(Sc3nc4ccccc4[nH]3)o2)C1=O` (stereo unspecified) was 11.2 µM (active). Turning to `Cc1ccc(NC(=O)CSc2cccc3cccnc23)c(C)c1`, the Potency was 14.1 µM (active). Take `CCn1cc2nc(SCc3ccccc3Cl)n(CCc3ccccc3)c(=O)c2n1`: the Potency entry was “inactive”. Regarding `CC(C)(C)c1ccc(C(CC(=O)O)NS(=O)(=O)Cc2ccccc2)cc1` (stereo unspecified), the Potency result was “inactive”. For `O=C(NCCN1CCOCC1)c1cc(Sc2cccc(Cl)c2)nc2ccccc12`, the Potency entry was “inactive”. Regarding `Clc1ccc2c(c1)C1=C(C(c3ccncc3)O2)C(c2ccc(Br)cc2)n2ncnc2N1` (stereo unspecified), the Potency is 3.98 µM (active). With `Cn1c(N)c(C(=O)COC(=O)/C=C/c2cccc(C(F)(F)F)c2)c(=O)n(C)c1=O` the entry was “inactive”; with `CCCCNC(=O)C1CCCN(c2nnc(C)c3c(C)n(-c4ccc(Cl)cc4)nc23)C1` (stereo unspecified), “inactive”. For `CN(C)c1ccc(/C=C/C=C/c2ccnc3ccccc23)cc1`, the Potency entry was “inactive”.
